The whole screen tested about 310,000 compounds, of which about 3,300 (1.1%) were called active.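 The calls were made as follows: active = B-score under library mean minus 3 SD, initial fluorescence not abnormally high, positive integrated signal ratio; inactive = the rest.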 The sample as a whole holds a higher share of actives than the screen did.

The target in this assay is Short transient receptor potential channel 6 (Mus musculus) (UniProt Q61143). Briefly: mouse TRPC6 channel inhibitors, primary screen, cell-based, HEK293, membrane potential dye (AID 2553).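 As to B-score: B-score derived from integrated fluorescence ratio over the kinetic read; more negative B-score means stronger inhibition of depolarization.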 The note with it: ACh-evoked depolarization, at 10 µM; stronger effect = lower value.
Sequence of Short transient receptor potential channel 6 (Mus musculus) (Q61143 whole entry, looked up): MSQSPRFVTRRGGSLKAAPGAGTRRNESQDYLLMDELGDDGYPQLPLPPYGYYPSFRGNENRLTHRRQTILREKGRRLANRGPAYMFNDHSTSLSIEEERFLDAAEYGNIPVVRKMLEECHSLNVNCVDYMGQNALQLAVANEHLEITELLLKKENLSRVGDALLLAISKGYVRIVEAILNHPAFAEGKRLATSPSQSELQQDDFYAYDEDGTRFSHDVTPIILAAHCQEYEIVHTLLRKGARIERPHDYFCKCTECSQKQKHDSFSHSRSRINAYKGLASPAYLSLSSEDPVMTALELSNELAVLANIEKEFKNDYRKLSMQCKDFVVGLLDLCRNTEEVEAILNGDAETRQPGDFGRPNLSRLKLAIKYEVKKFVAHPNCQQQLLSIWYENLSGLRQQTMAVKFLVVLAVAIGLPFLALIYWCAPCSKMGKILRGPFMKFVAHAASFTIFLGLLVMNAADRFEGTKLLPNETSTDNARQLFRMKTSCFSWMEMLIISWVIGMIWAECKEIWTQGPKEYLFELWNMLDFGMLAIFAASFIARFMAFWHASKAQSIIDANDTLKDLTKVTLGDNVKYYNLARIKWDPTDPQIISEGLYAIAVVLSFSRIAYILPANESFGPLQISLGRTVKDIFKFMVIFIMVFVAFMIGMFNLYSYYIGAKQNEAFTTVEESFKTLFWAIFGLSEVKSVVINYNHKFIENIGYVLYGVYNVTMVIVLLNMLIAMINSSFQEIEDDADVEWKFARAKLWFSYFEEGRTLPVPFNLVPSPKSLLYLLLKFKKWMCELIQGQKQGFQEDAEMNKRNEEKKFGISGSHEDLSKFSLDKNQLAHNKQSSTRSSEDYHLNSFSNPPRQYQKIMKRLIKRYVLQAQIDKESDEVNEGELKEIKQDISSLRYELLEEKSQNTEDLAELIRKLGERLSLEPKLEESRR
With `COc1ccc(-c2cc(C(=O)Nc3ccccc3O)c3ccccc3n2)cc1`, the B-score result is “inactive”.

As for `CCOC(=O)N1CCN(C(=S)Nc2ccc(C)cc2C)CC1`, the B-score result was “inactive”.

`Cn1nc(C(F)(F)F)c(-c2ccc(F)cc2)c1NC(=O)CSCC(=O)O`: the B-score entry was “inactive”.

Regarding `Cc1cc(Nc2ccc(N3CCOCC3)cc2)c2cccc(C)c2n1`, the B-score is -7.55 (active).

In the case of `CC(C)CNC(=S)Nc1ccc(F)cc1`, the B-score result was “inactive”.

For the molecule `CC(C)c1ccc(OCC(O)Cn2cnc3ccccc32)cc1` (stereo unspecified), the B-score is -9.55 (active).

In the case of `COCCn1cnc2c1c(=O)n(Cc1ccc(Br)cc1)c(=O)n2Cc1ccccc1`, the B-score result was “inactive”.

As to `O=C(N/N=C\c1cccnc1)c1cc(-c2ccccc2)nc2c(Cl)cccc12`, the B-score result was “inactive”.

With `Cc1ccc(C(C(=O)NCC2CCCO2)N(C(=O)c2snc(C(N)=O)c2N)c2ccc(C(C)C)cc2)o1` (stereo unspecified), the B-score result was “inactive”.

Turning to `O=C(CN1CCCCCC1)N1c2ccccc2Sc2ccc(C(F)(F)F)cc21`, the B-score was -5.15 (active).

As to `O=C(Nc1ccccc1[N+](=O)[O-])C1C(c2ccccc2)=C1c1ccccc1`, the B-score result is “inactive”.

Take `CN1CCN(C(=O)N2c3ccccc3CCc3ccccc32)CC1`: the B-score is -6.16 (active).

Consider `COc1cc(NC(=O)CCS(=O)(=O)c2ccc3c(c2)oc(=O)n3C)cc(OC)c1`, for which the B-score result was “inactive”.

Turning to `N=c1c2c(-c3ccccc3)c(-c3ccccc3)n(Cc3ccccc3)c2ncn1CCCO`, the B-score is -7.35 (active).

As to `Cc1cc(=O)[nH]c(SCc2ccc(Cl)cc2)n1`, the B-score entry is “inactive”.

As to `COc1ccc(C(=O)Nc2nc(-c3ccc(S(=O)(=O)N4CCOCC4)cc3)cs2)cc1`, the B-score result is “inactive”.

`CCOc1ccc(Nc2nc(Cl)nc(N3CCN(c4ccc(OC)cc4)CC3)n2)cc1`: the B-score entry is “inactive”.

As for `Cc1c(Br)ccc(NC(=O)COc2ccccc2C(N)=O)c1C`, the B-score result was “inactive”.

Consider `Cc1cc(O)c(C2(O)C(=O)Nc3ccccc32)cc1C` (stereo unspecified), for which the B-score result is “inactive”.

As to `COc1cccc(-n2c(=S)[nH]c3c(oc4ccccc43)c2=O)c1`, the B-score entry was “inactive”.

For the molecule `CCN1CCN(c2c(Cl)cccc2NC(=O)c2ccc(Br)o2)CC1`, the B-score is -12.2 (active).

Consider `COC(=O)c1c(-c2cccs2)csc1NC(=O)CSc1ncnc2sc(C)c(C)c12`, for which the B-score entry is “inactive”.

For `CC(=O)c1c(O)cc2n(c1=O)-c1ccc(Cl)cc1C2(C)C`, the B-score result is “inactive”.

As to `C=C(C)c1cccc(C(C)(C)NC(=O)NC2CCCC2)c1`, the B-score entry was “inactive”.

`COc1cc2c(cc1OC)C(/C=C/c1ccco1)=NCC2`: the B-score is -5.37 (active).

For the molecule `CCN(CC)CCNc1ccc(Cl)cc1[N+](=O)[O-]`, the B-score entry was “inactive”.

With `O=S1(=O)CCOC[C@H](CC2CCCCC2)N1Cc1ccc(F)cc1`, the B-score entry is “inactive”.

On to `Cc1ccccc1N1C(=O)C2ON(c3ccccc3)C(c3ccncc3)C2C1=O` (stereo unspecified), for which the B-score result was “inactive”.

In the case of `CC(C)(C)NCc1cc(Br)ccc1OC1CCCC1`, the B-score is -6.86 (active).

For `CC(C)CCOc1ccc(C(=O)C[N+]2(C)CCOCC2)cc1`, the B-score entry is “inactive”.

Turning to `CN1CCN(C(=O)c2ccc(NS(=O)(=O)c3ccccc3)cc2)CC1`, the B-score result was “inactive”.

Consider `CN(C)/C=C/C(=O)c1cnc2sccn2c1=O`, for which the B-score result was “inactive”.

As for `Cc1ccccc1C(OCCN(C)C)C1CCCCC1` (stereo unspecified), the B-score result was “inactive”.

Turning to `S=c1[nH]c2ccccc2c2ccccc12`, the B-score entry was “inactive”.

As to `Cc1nc(-c2ccc(F)cc2)c(CC(=O)Nc2cccc(S(=O)(=O)N3CCOCC3)c2)s1`, the B-score result is “inactive”.

For `Cc1cccc(NS(=O)(=O)c2ccc(-c3cnc(C4CC4)o3)cc2)c1`, the B-score result is “inactive”.

For the molecule `COc1ccc(Cn2c(=O)cc(C)[nH]c2=S)cc1`, the B-score result was “inactive”.

Consider `CCc1ccc(OCC(=O)N(Cc2ccccc2)C2CCS(=O)(=O)C2)cc1` (stereo unspecified), for which the B-score is -6.07 (active).

Take `CCc1ccc(NC(=O)Cn2nc(C)c([N+](=O)[O-])c2C)cc1`: the B-score result is “inactive”.

For `NC(=O)C1=C[C@H](c2csc3ccccc23)C[C@H](OCc2ccc(CO)cc2)O1`, the B-score result was “inactive”.

For `COc1ccc(C(C#N)Nc2ccc(C)cc2)cc1` (stereo unspecified), the B-score entry is “inactive”.

For `CS(=O)(=O)N(CC(O)Cn1c2ccccc2c2ccccc21)c1cccc2ccccc12` (stereo unspecified), the B-score entry was “inactive”.

On to `O=C(NNS(=O)(=O)c1ccc(Cl)cc1)C1CCN(Cc2ccccc2)CC1`, for which the B-score is -7.9 (active).

Consider `Cc1nn(Cc2ccc(C(=O)N3N=C(C(F)F)CC3(O)C(F)F)cc2)c(C)c1[N+](=O)[O-]` (stereo unspecified), for which the B-score is -5.19 (active).

For the molecule `Fc1c(F)c(C(F)(F)F)c(F)c(F)c1N1CCN(c2ccc3nnc(C(F)(F)F)n3n2)CC1`, the B-score result was “inactive”.

For the molecule `O=C(c1ccc(-n2cnnn2)cc1)N1CCN(C(c2ccccc2)c2ccccc2)CC1`, the B-score was -5.27 (active).

`CCOc1nc(NCCN2CCOCC2)nc(Nc2ccc(C)cc2)n1`: the B-score was -5.49 (active).

With `Cc1ccc(C(=O)Oc2ccc(C(=S)N3CCOCC3)cc2)cc1`, the B-score entry was “inactive”.

Consider `NS(=O)(=O)c1ccc(CCNC(=O)CCCn2c(SCC(=O)N3CCCC3)nc3ccsc3c2=O)cc1`, for which the B-score result was “inactive”.

In the case of `CC(=O)OC(C(=O)NC1CCCCC1)c1ccccc1` (stereo unspecified), the B-score entry is “inactive”.

Consider `CCOC(=O)c1sc(N(Cc2ccccc2)C(=O)CN2C(=O)CN(C)C2=O)nc1C`, for which the B-score result is “inactive”.

Consider `Cc1nc(SCc2ccc(F)cc2)c([N+](=O)[O-])[nH]1`, for which the B-score entry was “inactive”.

For `CCOC(=O)N1CCN(C(=O)COc2ccc(Br)cc2)CC1`, the B-score entry was “inactive”.

For `CC1=C[C@H]2Cc3cc(C)cc(C)c3S(=O)(=O)[C@@H]2C=C1`, the B-score result is “inactive”.

Regarding `Cc1nc(N=C(N)N)nc2c(C)cccc12`, the B-score was -7.08 (active).

On to `COc1ccc(Cl)cc1C(=O)NNC(=S)NC(=O)/C=C/c1ccco1`, for which the B-score result is “inactive”.

Regarding `O=C(NCCCn1ccnc1)C(=O)NCC1OCCN1S(=O)(=O)c1cc(F)ccc1F` (stereo unspecified), the B-score entry was “inactive”.

In the case of `COc1ccc(S(=O)(=O)NCCOc2ccccc2)cc1F`, the B-score result was “inactive”.

For `COc1ccccc1C1CCN(c2ccc([N+](=O)[O-])cn2)CC1`, the B-score result is “inactive”.

As to `CCC(=O)c1ccc(N2CCN(C(=O)c3cc([N+](=O)[O-])ccc3F)CC2)c(F)c1`, the B-score result was “inactive”.

On to `CCOCCCNCc1cc(Br)ccc1OCC`, for which the B-score result is “inactive”.

On to `CCOC(=O)c1cn(CC(=O)Nc2ccc(C(C)C)cc2)nn1`, for which the B-score entry is “inactive”.

As to `COCc1ccc(CN2CCC(Oc3ccc(C(=O)NCc4ccccn4)cc3)CC2)o1`, the B-score entry is “inactive”.

For `COc1ccc(-c2cc(C(=O)N(C)Cc3ccccc3)c3ccccc3n2)cc1`, the B-score result was “inactive”.

As to `Cc1nnc(SCC(=O)N2CCN(c3ccccc3)CC2)n1-c1ccccc1`, the B-score result is “inactive”.

Regarding `N=c1c2c3c(sc2nc2n1CCCCC2)CCCC3`, the B-score was -10.6 (active).

For the molecule `CN1CC(c2ccccc2)C2(COc3ccccc3C2=O)C12C(=O)Nc1ccccc12` (stereo unspecified), the B-score result was “inactive”.

With `CCOc1cccc(/C=N/NC(=S)NCCN2CCOCC2)c1O`, the B-score result was “inactive”.

Take `Cc1ccccc1Nc1scc(-c2ccc(Br)cc2)[n+]1-c1ccccc1C`: the B-score result is “inactive”.

Regarding `CC(C)c1ccc(NC2CCCN(C(=O)c3ccncc3)C2)cc1` (stereo unspecified), the B-score entry was “inactive”.

As for `Cc1ccccc1-n1nnnc1SCCCC(=O)c1ccc(F)cc1`, the B-score result was “inactive”.

Regarding `Cn1c(=O)c2c(nc(NCCNC(=O)c3ccco3)n2Cc2ccccc2F)n(C)c1=O`, the B-score entry is “inactive”.

`Cc1nc2ccc(C(=O)N3CCN(c4ccccc4)CC3)cc2s1`: the B-score entry was “inactive”.

Turning to `CC(C)[C@@H]1COC(c2cccc(C3=N[C@H](C(C)C)CO3)c2)=N1`, the B-score result was “inactive”.

For the molecule `Cc1nn(C)cc1C(=O)c1ccccc1`, the B-score result was “inactive”.

As for `Cc1nc(C(=O)NCc2ccccc2)sc1C1(C)CC(c2cccnc2)=NO1` (stereo unspecified), the B-score was -5.44 (active).

Take `Cc1cc(-n2cnc(-c3cn(C)nc3C)n2)no1`: the B-score entry is “inactive”.

As for `CCOC(=O)C(CCOc1cccc(CC)c1)C(=O)OCC`, the B-score result was “inactive”.

Regarding `CCOc1ccc(C2c3[nH]c4ccccc4c3CCN2Cc2cccn2-c2ncccn2)cc1` (stereo unspecified), the B-score entry was “inactive”.

With `CCC(C)(C)NC(=O)CN(C(=O)CCC(=O)Nc1nccs1)c1ccc2c(c1)OCO2`, the B-score was -5.2 (active).

With `CN(C)CCCN(C(=O)c1ccc(S(=O)(=O)N2CCCCCC2)cc1)c1nc2cc3c(cc2s1)OCCO3`, the B-score result is “inactive”.

For the molecule `CC(Sc1nnc(CNC(=O)c2ccccc2F)n1C)C(=O)Nc1nccs1` (stereo unspecified), the B-score entry was “inactive”.

`COc1ccc(NC(=O)CN(C)C(=O)c2ccc(NC3CC3)c([N+](=O)[O-])c2)cc1`: the B-score result is “inactive”.

For `CC(C)NC(=O)COCc1cc(-c2ccc3c(c2)OCO3)on1`, the B-score entry was “inactive”.

As to `O=c1c(-c2ccc(Cl)cc2)[n+]([O-])c2ccccc2n1OCc1nc2ccccc2[nH]1`, the B-score result is “inactive”.

`CC(=O)c1ccc(N2CCN(C(=O)c3ccc4nc[nH]c4c3)CC2)cc1`: the B-score result was “inactive”.

Take `Cc1ccc(CN2CCN(Cc3ccc4ncccc4c3)CC2CCO)cc1` (stereo unspecified): the B-score result is “inactive”.

With `CCOC(=O)c1cc2c(n(-c3ccc(C)cc3)c1=O)CCCC2=O`, the B-score entry was “inactive”.

`Cc1ccc2c(c1)N(CC(=O)N1CCCC(C)C1)C(=O)CO2` (stereo unspecified): the B-score entry was “inactive”.

In the case of `C=C(C)Cn1c(C)cc(C)c(S(=O)(=O)c2ccccc2C)c1=O`, the B-score result was “inactive”.

For the molecule `Cc1cccc(-[n+]2c(-c3cccc(Br)c3)[nH]c3nc4ccccc4nc32)c1`, the B-score is -6.45 (active).

As to `CCOC(=O)/C=C/CN(C(=O)OC(C)(C)C)S(=O)(=O)N1CC=CC1`, the B-score entry was “inactive”.

For `O=C(CSc1cccc[n+]1[O-])c1ccc(Cl)cc1`, the B-score entry was “inactive”.

For the molecule `COc1ccc(CNC(=O)c2cc3c(=O)n4ccccc4nc3n(CC3CCCO3)c2=N)cc1` (stereo unspecified), the B-score is -7.34 (active).

For the molecule `COc1ccc2c(c1)C=CC1(O2)N(CCO)c2ccccc2C1(C)C` (stereo unspecified), the B-score result was “inactive”.

With `CCCCOc1ccc(NC(=O)[C@@H]2CCCN2C(=O)C2CCN(S(=O)(=O)c3ccc(C)cc3)CC2)cc1`, the B-score entry is “inactive”.

For `CC(C)Cc1nc(N2CCOCC2)c(C#N)c2c1CCC2`, the B-score entry was “inactive”.

With `CCc1ccc(N(C(=O)c2csnn2)C(C(=O)NC2CCCCC2)c2cccnc2)cc1` (stereo unspecified), the B-score entry is “inactive”.

With `Cn1c(S(=O)(=O)O)nc2ccccc21`, the B-score entry was “inactive”.

In the case of `CC(=O)c1ccc(N2Cc3ccccc3C2)cc1`, the B-score entry is “inactive”.

With `CCNC(=O)Nc1ccc(S(=O)(=O)Nc2cnc(C)nc2C)cc1`, the B-score result was “inactive”.

`NC(=O)c1cc2ccccc2o/c1=N/NC(=O)c1cccc(F)c1`: the B-score result was “inactive”.

As to `COc1c(C=O)c(CCN(C)C(=O)c2ccc(F)cc2)cc2c1OCO2`, the B-score result is “inactive”.

`Cc1cc(=O)cc(C)n1-c1ccc(Cl)c(Cl)c1`: the B-score result was “inactive”.

As for `COCCNc1ccc(-c2n[nH]c(=O)c3ccccc23)cc1[N+](=O)[O-]`, the B-score entry was “inactive”.

Take `CN1CCN(c2ccc(NC(=O)c3ccccc3)cc2)CC1`: the B-score entry was “inactive”.

Consider `CC(C)(C)Nc1nc(-c2ccccn2)nc2ccccc12`, for which the B-score was -6.28 (active).

On to `COC(=O)c1ccccc1NC(=O)C1(S(=O)(=O)c2ccc(Cl)cc2)CC1`, for which the B-score entry was “inactive”.

As to `O=C(NN1C(=O)C2C3C=CC(C3)C2C1=O)c1ccco1` (stereo unspecified), the B-score result was “inactive”.

For the molecule `COc1ccc(CC(=O)Nc2sc(Cc3ccccc3)c(C)c2C(N)=O)cc1`, the B-score was -7.08 (active).

Turning to `CCCCNc1nc2ccccc2nc1NS(=O)(=O)c1cccs1`, the B-score result is “inactive”.

Source of the values: PubChem BioAssay AID2553 (Johns Hopkins Ion Channel Center, 2010).
